# Laboratory results published in PubChem BioAssay AID686978 (National Center for Advancing Translational Sciences (NCATS), 2013).
# The whole screen tested about 420,000 compounds, of which about 64,000 (15%) were called active. Roughly 27% stayed inconclusive and do not appear here. Not all results are given here. Unmarked numbers belong to inactive results. Calls follow the shape of the dose curve; as a rule, active = well fitted inhibition curve with a large enough effect; inconclusive = small, poorly fitted or top-dose-only effect; inactive = flat fitted curve, though single readings scatter.
# Assay: qHTS for Inhibitors of human tyrosyl-DNA phosphodiesterase 1 (TDP1): qHTS in cells in absence of CPT; also: nearly all actives have a fitted effect of over 55% in size
# Conditions: DT40 Tdp1-/- hTDP1 cells, no CPT, ATP luminescence, 48 h; activity change, negative = growth inhibition: at 46.2 µM (top of the series)
# Outline: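 Stably hTDP1-transfected Tdp1-null chicken DT40 cells were treated with library compounds minus camptothecin and grown for at least 48 hr at 37 °C, after which cellular ATP was quantified by luminescence.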
# % is scaled to controls: 0 for no effect and ±100 for the full control effect; potency is read from the fitted curve at half-maximal effect.
Compound,"activity change, negative = growth inhibition [%]",Potency
Cc1ccccc1C1=NC(C(F)(F)F)(C(F)(F)F)c2c(n(-c3ccc(F)cc3)c(=O)[nH]c2=O)N1,–,23.1 µM (active)
COc1cc(NC(=O)CCS(=O)(=O)c2ccc3c(c2)oc(=O)n3C)cc(OC)c1,5.76,–
COC(=O)C1=C(C)NC(=O)NC1/C=C/c1ccccc1 (stereo not given),1.29,–
COC(=O)c1cnn2c(C(F)(F)F)cc(-c3ccco3)nc12,–,inactive
CCOC(=O)CN1C(C(=O)c2ccccc2)=C(OC(=O)C(C)(C)C)c2ccccc2S1(=O)=O,–,14.6 µM (active)
O=S(=O)(Nc1ccc(OC(F)(F)F)cc1)c1cccc2nonc12,-26.6,–
O=C(CCCn1c(=O)oc2ccccc21)Nc1cccnc1,-2.31,–
CC(OC(=O)c1ccc(-n2cnnn2)cc1)C(=O)NCc1ccccc1 (stereo not given),-20.2,–
COc1ccccc1CNC(=O)C1CCN(c2nc3ccccc3o2)CC1,-11,–
COc1cc(OC)cc(C(=O)N[C@H](C(=O)Nc2nc3ccccc3[nH]2)C(C)C)c1,–,2.59 µM (active)
COC(=O)c1sc(SC)c(S(=O)(=O)C(C)C)c1N/N=C(\C#N)S(=O)(=O)c1ccccn1,-16.8,–
COc1ccc(-c2nc(Cn3c(=O)cc(C)c4c(C)nn(-c5ccccc5)c43)c(C)o2)cc1OC,5.82,–
Cc1nc2cnc(Nc3ccccc3)nc2n(C[C@H]2CCCO2)c1=O,-7.1,–
Cc1nccn1-c1ccc(NC(=O)[C@H]2O[C@@H](n3cnc4c(N)ncnc43)[C@H](O)[C@@H]2O)cc1,1.47,–
O=C1C(c2[nH]c3ccccc3c2O)=Nc2ccccc21,-16.4,–
O=C1CSC(=S)N1c1ccc(Cl)c(Cl)c1,-2.25,–
Cc1cccc(NC(=O)c2ccc(OCC(=O)NCc3ccccc3)cc2)c1C,-22.1,–
O=C(Cn1nnc(-c2ccccc2)n1)NCc1ccc2c(c1)OCO2,-21.4,–
O=C(CCS(=O)(=O)c1ccccc1)NC1CCCC1,22,–
COc1ccc(S(=O)(=O)N(C)C[C@H]2Oc3c(NC(=O)Nc4ccc5c(c4)OCO5)cccc3C(=O)N([C@H](C)CO)C[C@@H]2C)cc1,–,20.6 µM (active)
Cc1ccccc1NC(=O)Cc1nc(COC(=O)c2cccnc2Cl)cs1,-10.3,–
CC(C)Cn1c(CN(Cc2ccccc2)Cc2ccccc2)nc2c1c(=O)n(C)c(=O)n2C,–,14.6 µM (active)
CCOc1ccc(C(=O)N2CCN(CCc3ccccn3)CC2)cc1,-26.6,–
CSc1cc(C)[nH]c(=O)n1,17.6,–
CCC(=O)N1CCN=C1SCc1ccc(F)cc1,-0.0309,–

Compound,"activity change, negative = growth inhibition [%]",Potency
c1csc(-c2cn3c(n2)SCC3)c1,-23.2,–
CSCCNC(=O)c1ccc2nc(Cc3ccccc3F)oc2c1,-0.744,–
CCN(CC)CCNC(=O)CN1N=C(c2ccc(OC)cc2)CCC1=O,-5.02,–
Cc1cccc(C(=O)NCC(=O)OCC(=O)N(C)CC(=O)Nc2ccccc2Cl)c1,-9.68,–
COc1cccc(Cn2c(=O)c(CCc3ccccc3)nc3cnc(N(C)C)nc32)c1,-6.83,–
CCCCCCNC(=O)CSc1nccn1Cc1ccccc1,-20.3,–
Cc1cc(NC(=O)CSc2ncc(C(F)(F)F)cc2Cl)no1,-18.9,–
COc1ccc(C2CC(c3cccs3)=NN2C(=O)CSc2nncs2)cc1OC (stereo not given),-23.6,–
CCCCNC(=O)OC(C)CNC(=O)OC (stereo not given),12.1,–
CC(=O)NCc1ccc(S(=O)(=O)NC2CCN(Cc3ccccc3)CC2)cc1,-25.9,–
CCCOc1ccc(C(=O)NCCc2ccccc2)cc1,-5.72,–
CNc1nc(Nc2ccc(C)c(Cl)c2)nc(N)c1[N+](=O)[O-],–,6.51 µM (active)
COc1ccc(-n2c(C)nc3c(cnn3-c3ccc(F)cc3)c2=O)cc1,–,16.4 µM (active)
COc1ccccc1N1CCN(C(=O)c2ccc(NC3=NC4CS(=O)(=O)CC4S3)cc2)CC1 (stereo not given),-10.6,–
O=C(c1snnc1-c1ccccc1)N1CCOCC1,7.46,–
COc1ccc(OCC(O)CNCCNc2nccc(C(F)(F)F)n2)cc1 (stereo not given),-11.4,–
COc1ccc2nc(C)cc(Nc3cccc(C(=O)O)c3)c2c1,12.1,–
COC(=O)[C@@]12C[C@@H](CC(=O)N3CCCCC3)C(=O)N(Cc3ccc4c(c3)OCO4)C1=CCC(C)(C)C2,–,20.6 µM (active)
CC(=O)C[C@@H]1OC[C@H](C)N1S(=O)(=O)c1ccc(C)cc1,1.6,–
Cc1noc(C)c1S(=O)(=O)NCCc1ccc(S(N)(=O)=O)cc1,-8.65,–
CCOCCn1c(C(C)C)nc2ccccc21,-25.3,–
Cn1c(SCC(=O)N2CCOCC2)nnc1-c1ccc2ncccc2c1,-28.6,–
Cc1cccc(CC(=O)N2CCN=C2SCc2ccc([N+](=O)[O-])cc2)c1,–,16.4 µM (active)
Nn1c(SCC(=O)Nc2nccs2)nnc1-c1ccco1,-0.464,–
CCN(C(=O)Nc1cccc2ccccc12)c1ccccc1,–,20.6 µM (active)

Compound,"activity change, negative = growth inhibition [%]",Potency
Cc1cc2ccccc2n1CCC(=O)O,7.92,–
CC(C)CC(=O)N1CCC(O)(CS(=O)(=O)Cc2ccccc2)CC1,5.44,–
COc1cccc(N=c2oc3c(C)ncc(CO)c3cc2C(N)=O)c1,-18.9,–
Cc1nc(Cl)c(C#N)c2c1CCCC2,-8.66,–
O=C(O)Cc1sc(-c2ccccc2)nc1-c1cccs1,-3.31,–
CCOc1ccc(C(=O)NC(C(=O)NCc2ccccn2)C(C)C)cc1 (stereo not given),-22.4,–
CCCCN1CCNC1=S,-4.02,–
COC(=O)c1c(-c2ccc(C)cc2)csc1N,-19.4,–
Cc1noc(C)c1-c1cc(NCc2cccnc2)ncn1,2.95,–
Cn1nc(-c2ccc(Cl)cc2)c2cc(C(=O)NCc3ccco3)sc21,–,20.6 µM (active)
O=C(COC(=O)c1cccs1)NCc1cccs1,-4.99,–
Cc1ccc(NC(=O)Cc2nnc(SCC(=O)Nc3nncs3)n2C)cc1,1.58,–
Fc1ccc(CNc2nc3ccccc3n3nnnc23)cc1,-27.9,–
CC(C)c1cc(C(=O)O)n[nH]1,-6.63,–
Cc1ccc(S(=O)(=O)N(C)C)cc1NC(=O)c1ccc(-n2cncn2)c([N+](=O)[O-])c1,2.95,–
COc1cc(=O)n2c(c1C(=O)NC(C)c1ccco1)CCN(Cc1cc(C)cc(C)c1)CC2 (stereo not given),-11.3,–
C=C1C(=O)[C@]23C[C@H]1CCC2[C@@]1(C)C(C[C@@H]3O)[C@](C)(C(=O)O)CC[C@@H]1O (stereo not given in full),–,6.51 µM (active)
COc1ccc(-c2ccc(CN3C(CC(C)C)C(=O)N(Cc4cn(CC5CCCCC5)nn4)CCS3(=O)=O)cc2)cn1 (stereo not given),–,18.4 µM (active)
Cc1cc(OCCCC(=O)NCCN2C(=O)S/C(=C\c3cccnc3)C2=O)ccc1Cl,–,4.61 µM (active)
CC(=O)Nc1cccc(-c2cnc3ccccc3n2)c1,-14.1,–
CC(C)Cc1cc(C(=O)Nc2cc(Br)ccc2O)no1,–,14.6 µM (active)
COC(=O)c1ccc(S(=O)(=O)N(CCO)Cc2ccccc2)n1C,-7.81,–
CCc1ccc(NC(=O)Cn2nc(C)c([N+](=O)[O-])c2C)cc1,–,inactive
CC(=O)c1ccc(S(=O)(=O)N2CCC3(CC2)OCCO3)cc1,-24.6,–
CS(=O)(=O)c1ccc(C(=O)OCC(=O)NNC(=O)COc2ccc(Cl)cc2)cc1,-4.53,–

Compound,"activity change, negative = growth inhibition [%]",Potency
COc1ccccc1NC(=O)CSC1=Nc2ccccc2C2=NC(CC(=O)NCc3cccs3)C(=O)N12 (stereo not given),–,20.6 µM (active)
O=C(COc1ccccc1)NCCc1nc2ccccc2[nH]1,0.1,–
C/C(=N\NC(=O)Cc1ccc(Br)cc1)c1cccnc1,6,–
C/C(=C\c1ccco1)CN1CCC(N2CCC(C(=O)N3CCOCC3)CC2)CC1,-28.9,–
CCCS(=O)(=O)NCc1c(C)ncc2c1CCN(C(=O)c1ccc(F)c(F)c1)C2,2.82,–
O=C(c1cc(COc2c(F)cccc2F)on1)N1CCSCC1,-1.53,–
NC(=O)c1sc(-c2ccsc2)cc1N,-17.9,–
COc1cccc(NC(=O)c2ccc(Cn3cc([N+](=O)[O-])cn3)o2)c1,-26.5,–
O=C(c1ccccc1)c1ccc2nc(N3CCCCC3)c3nncn3c2c1,–,13 µM (active)
O=C(C1CCC1)N1CCN(S(=O)(=O)c2ccc([N+](=O)[O-])cc2)CC1,3.7,–
Cc1cccc(N(Cc2ccccc2)C(=O)c2cc(S(=O)(=O)N3CCOCC3)ccc2F)c1,–,18.4 µM (active)
Cc1cc(C(F)(F)F)nc(SCC(=O)Nc2nccs2)n1,8.5,–
C[C@H]1CN([C@@H](C)CO)C(=O)CCCn2nncc2CO[C@@H]1CN(C)Cc1ccc(Oc2ccccc2)cc1,–,18.4 µM (active)
O=C(Cc1ccc(F)cc1)N1CCN=C1SCc1cccc([N+](=O)[O-])c1,4.03,–
CC(C)c1cc(C(=O)O)on1,8.31,–
COc1cccc2c1OCC(C(=O)NCc1ccc(Cl)cc1Cl)=C2,2.01,–
COc1ccc(-c2cc(-c3nc(-c4cc(OC)c(OC)c(OC)c4)no3)[nH]n2)c(OC)c1,–,13 µM (active)
Cc1cc(C)nc(N/N=C/c2ccncc2)n1,1.16,–
O=C(Nn1c(-c2ccccc2)nc2ccccc2c1=O)c1ccc([N+](=O)[O-])cc1,-6.88,–
CN1CCN(c2ccc(NC(=O)c3ccc4c(c3)OCCO4)cc2Cl)CC1,-17.4,–
CCOc1ncccc1C(=O)OCc1cn2cc(Cl)ccc2n1,-11.7,–
Clc1nc(NC2CCCC2)nc(N2CCOCC2)n1,-27.4,–
CCC1C(C#N)=C(SC)NC2=C1C(=O)CC(C)(C)C2 (stereo not given),-24.4,–
CN(C(=O)c1ccc(NC(=O)Cc2cccc(NC(=O)C3CCN(C(=O)c4ccccc4)CC3)c2)cc1)C1CC1,1.83,–
COc1ccc(/C=N/NC(=O)c2ccccc2)cc1OS(=O)(=O)c1ccccc1,–,13 µM (active)
